Consider 27 compounds from PubChem BioAssay AID1117319 (Southern Research Institute, 2015).

Several values for one entry are separate records, joined by “and”; a condition that tells them apart may be missing. Equal entries are not always repeated. Among all 260,000 compounds or so, about 1,500 (0.58%) were called active. About 5% were inconclusive and are not listed. Not all results are given here. Measured potencies and affinities stand elsewhere. Values without a mark were called inactive.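 Rule for the calls: active = inhibition above a set limit at one or more doses, reproduced on every date tested; inconclusive = results disagree between test dates, or hit never tested in dose response; inactive = the rest.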

This experiment addresses Virion infectivity factor (Human immunodeficiency virus type 1 group M subtype B (isolate BH10)) + Virion infectivity factor (Human immunodeficiency virus type 1 group M subtype B (isolate BRU/LAI)) + Virion infectivity factor (Human immunodeficiency virus type 1 group M subtype B (isolate PCV12)) + Virion infectivity factor (Human immunodeficiency virus type 1 group M subtype B (isolate HXB2)) + DNA dC->dU-editing enzyme APOBEC-3G (Homo sapiens) (UniProt P69720+P69721+P69722+P69723+Q9HC16). The experiment is described as follows: HIV-1 Vif–A3G interaction blockers – biochemical, TR-FRET, GST-Vif 1-94, biotin-A3G peptide, dose response retest, primary screen (AID 1117319).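 Note: Vif residues 1-94 fused to GST binding biotinylated APOBEC3G peptide 110-148; 0% = full assay without inhibitor and 100% = GST in place of GST-Vif.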 Conditions: TR-FRET GST-Vif / biotin-A3G peptide binding; hits give high values. A general note: Time-resolved FRET reads energy transfer from a long-lived donor to a nearby acceptor.
Take `Cc1c(C(=O)NCc2ccccn2)sc2nc(-c3ccc(F)cc3)cn12`: the inhibition is 0.67%. Next, `Cc1ccc(NC(=O)CC2C(=O)NC3CCCCC3N2C(=O)c2ccc(F)cc2)cc1C` (configuration not stated): 1.01% and 26.2%; `Cc1nn(Cc2cccc(Oc3ccccc3)c2)c(C)c1NC(=O)NC12CC3CC(CC(C3)C1)C2`: -5.96%; `Clc1ccc(CSc2cc3c(nn2)-c2ccccc2CC3)cc1Cl`: -6.32%. Next, `CC1(C(=O)OCC(=O)Nc2ccccc2Cl)CC1(Cl)Cl` (configuration not stated): -10.2%. Next, `Cc1c(Cl)ccc(S(=O)(=O)NCCN2CCOCC2)c1Cl`: 6.83%.

On to `O=CN1CCN(C2CC(=O)N(c3ccc(Br)cc3)C2=O)CC1` (configuration not stated), for which the inhibition is 22.2%. Next, `Cc1ccc(Oc2ccccc2/C=C/C(=O)O)cc1`: 7.01%; `COC(=O)c1ccccc1NC(=O)c1noc2c1CC(C(C)(C)C)CC2` (configuration not stated): -0.63%; `CC(=O)c1ccc(NC(=O)c2noc3c2CCC3)cc1`: -4.79%.

As for `COc1cc(NC(=O)c2noc3c2CCCC3)c(OC)cc1Cl`, the inhibition was 11.1%. `COc1ccc(Cl)cc1NC(=O)c1noc2c1CCCC2`: the inhibition was -11.1%. On to `CC(C)(C)C1CCc2onc(C(=O)Nc3ccc(F)cc3F)c2C1` (configuration not stated), for which the inhibition is 2.83%.

With `COC(=O)c1ccccc1NC(=O)c1noc2c1CCCC2`, the inhibition is 3.34%. Next, `Cc1ccc(NC(=O)c2noc3c2CCC3)cc1C`: -3.45%. For `O=C(Nc1ccccc1C(=O)N1CCOCC1)c1noc2c1CCCC2`, the inhibition was -4.02%. Next, `CCS(=O)(=O)c1ccc(-c2csc(-c3ccc(Cl)cc3)n2)c(Cl)c1Cl`: 2.97%; `CN(CCCNC(=O)CCCOc1cc(=O)n(C)c2ccccc12)Cc1ccccc1`: 4.88%. Next, `CN(C)C(CNC(=O)c1cccc(S(=O)(=O)NCc2ccccc2)c1)c1ccco1` (configuration not stated): 0.14%; `O=C(CC1SC(N2CCCC2)=NC1=O)Nc1ccc(C(=O)NCc2ccc(F)cc2)cc1` (configuration not stated): 4.94%; `COc1cc(OC)cc(-n2nnnc2SCC(=O)NCc2cccs2)c1`: 6.88%. Next, `O=C(O)CCCCCNS(=O)(=O)/C=C/c1ccccc1`: 1.37%; `CCN(CC(=O)Nc1ccc(NC(C)=O)cc1)C(=O)/C=C/c1c(C)nn(-c2ccc(F)cc2)c1Cl`: 0.81%; `COC(=O)c1ccccc1NC(=S)NC(=O)C1CC1`: 0.95%.

On to `COC(=O)c1ccccc1NC(=S)NC(=O)C1CCCCC1`, for which the inhibition is -4.52%.

In the case of `COc1cc(NCc2ccccc2O)c2ncccc2c1`, the inhibition was 3.48%. Next, `COc1cc(NCCCCC(C)N)c2nccc(C)c2c1` (configuration not stated): 9.33%.

As a reminder, the inhibition is the relative decrease from the control value, in per cent.
